Results taken from PubChem BioAssay AID1159580 (chemical genetic matrix, 2015).
Out of some 5,500 compounds screened, about 2,000 (36%) were called active. About 18% were inconclusive and are not listed. No stated cut-off is given here; in the data, active means normalized growth mostly below about 0.91 (no sharp cut-off); inconclusive means no clear call, values can overlap the other calls; inactive means mostly above about 0.92. The list shows a part of the results.

Assay: chemical genetic growth profiling, strain panel (AID 1159580);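 further: tested at 20 µM; growth read once vehicle control cultures reached saturation at 30 °C; 1 = growth at the plate median or of vehicle wells; lower values mean less growth of the strain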
Details: growth OD

Measured: normalized growth

CC(=O)Oc1ccc2c(c1)CCC1C2CC[C@]2(C)C(=O)CCC12 (stereo not given in full)
active: S. cerevisiae deletion strains, locus YLR262C, strain YPT6 (second series), hits give low values 0.689 | S. cerevisiae deletion strains, locus YOR184W, strain ser1, hits give low values 0.86
inactive: S. cerevisiae deletion strains, locus YJR043C, strain POL32, hits give low values 0.982 | S. cerevisiae deletion strains, locus YJR066W, strain TOR1, hits give low values 0.895 | S. cerevisiae deletion strains, locus YKL009W, strain mrt4, hits give low values 0.972 | S. cerevisiae deletion strains, locus YKL068W, hits give low values 1.02 | S. cerevisiae deletion strains, locus YKL085W, strain MDH1 (second series), hits give low values 1 | S. cerevisiae deletion strains, locus YKL085W, strain MDH1, hits give low values 1 | S. cerevisiae deletion strains, locus YKL160W, strain elf1, hits give low values 0.986 | S. cerevisiae deletion strains, locus YKL190W, strain CNB1, hits give low values 1 | S. cerevisiae deletion strains, locus YKR001C, strain vps1, hits give low values 1.01 | S. cerevisiae deletion strains, locus YKR026C, strain gcn3, hits give low values 0.984 | S. cerevisiae deletion strains, locus YKR091W, strain srl3, hits give low values 0.985 | S. cerevisiae deletion strains, locus YLL001W, strain dnm1, hits give low values 0.964 | S. cerevisiae deletion strains, locus YLL026W, hits give low values 0.988 | S. cerevisiae deletion strains, locus YLL041C, strain sdh2, hits give low values 0.983 | S. cerevisiae deletion strains, locus YLR027C, strain aat2, hits give low values 0.983 | S. cerevisiae deletion strains, locus YLR039C, strain RIC1, hits give low values 0.725 | S. cerevisiae deletion strains, locus YLR058C, strain SHM2, hits give low values 0.987 | S. cerevisiae deletion strains, locus YLR102C, strain apc9, hits give low values 1.02 | S. cerevisiae deletion strains, locus YLR113W, strain HOG1, hits give low values 0.991 | S. cerevisiae deletion strains, locus YLR221C, strain rsa3, hits give low values 0.991 | S. cerevisiae deletion strains, locus YLR258W, strain gsy2, hits give low values 0.985 | S. cerevisiae deletion strains, locus YLR262C, strain YPT6, hits give low values 0.623 | S. cerevisiae deletion strains, locus YLR268W, strain sec22, hits give low values 1.01 | S. cerevisiae deletion strains, locus YLR320W, strain mms22, hits give low values 0.983 | S. cerevisiae deletion strains, locus YLR330W, strain CHS5, hits give low values 1 | S. cerevisiae deletion strains, locus YLR342W, strain FKS1 (second series), hits give low values 0.959 | S. cerevisiae deletion strains, locus YLR342W, strain FKS1, hits give low values 0.965 | S. cerevisiae deletion strains, locus YLR357W, strain rsc2, hits give low values 0.981 | S. cerevisiae deletion strains, locus YLR370C, strain arc18, hits give low values 0.975 | S. cerevisiae deletion strains, locus YLR371W, strain rom2, hits give low values 1.02 | S. cerevisiae deletion strains, locus YLR384C, strain iki3, hits give low values 0.961 | S. cerevisiae deletion strains, locus YLR418C, strain cdc73, hits give low values 0.966 | S. cerevisiae deletion strains, locus YML016C, strain PPZ1, hits give low values 1 | S. cerevisiae deletion strains, locus YML032C, strain rad52, hits give low values 0.997 | S. cerevisiae deletion strains, locus YML120C, strain ndi1, hits give low values 0.986 | S. cerevisiae deletion strains, locus YML124C, strain tub3, hits give low values 1.02 | S. cerevisiae deletion strains, locus YMR058W, strain fet3, hits give low values 0.96 | S. cerevisiae deletion strains, locus YMR078C, strain ctf18, hits give low values 0.999 | S. cerevisiae deletion strains, locus YMR125W, strain sto1, hits give low values 0.992 | S. cerevisiae deletion strains, locus YMR129W, hits give low values 0.987 | S. cerevisiae deletion strains, locus YMR205C, strain PFK2, hits give low values 0.947 | S. cerevisiae deletion strains, locus YMR223W, strain ubp8, hits give low values 0.996 | S. cerevisiae deletion strains, locus YMR231W, strain pep5, hits give low values 0.964 | S. cerevisiae deletion strains, locus YMR307W, strain GAS1, hits give low values 1.07 | S. cerevisiae deletion strains, locus YNL067W, strain RPL9B, hits give low values 0.956 | S. cerevisiae deletion strains, locus YNL071W, strain lat1, hits give low values 0.994 | S. cerevisiae deletion strains, locus YNL128W, strain TEP1, hits give low values 1.02 | S. cerevisiae deletion strains, locus YNL183C, strain NPR1, hits give low values 0.894 | S. cerevisiae deletion strains, locus YNL209W, strain ssb2, hits give low values 0.982 | S. cerevisiae deletion strains, locus YNL233W, strain BNI4, hits give low values 0.949 | S. cerevisiae deletion strains, locus YNL248C, strain rpa49, hits give low values 1 | S. cerevisiae deletion strains, locus YNL250W, strain rad50, hits give low values 1.01 | S. cerevisiae deletion strains, locus YNL271C, strain bni1, hits give low values 1.02 | S. cerevisiae deletion strains, locus YNL298W, strain CLA4, hits give low values 0.962 | S. cerevisiae deletion strains, locus YNL307C, strain MCK1, hits give low values 1.01 | S. cerevisiae deletion strains, locus YNL322C, strain KRE1 (second series), hits give low values 0.967 | S. cerevisiae deletion strains, locus YNL322C, strain KRE1, hits give low values 1 | S. cerevisiae deletion strains, locus YNR049C, strain mso1, hits give low values 0.992 | S. cerevisiae deletion strains, locus YNR052C, strain pop2, hits give low values 0.996 | S. cerevisiae deletion strains, locus YOL006C, strain TOP1, hits give low values 0.719 | S. cerevisiae deletion strains, locus YOL012C, strain htz1 1.64 | S. cerevisiae deletion strains, locus YOL147C, strain pex11, hits give low values 1.01 | S. cerevisiae deletion strains, locus YOR001W, strain rrp6, hits give low values 0.972 | S. cerevisiae deletion strains, locus YOR061W, strain CKA2, hits give low values 1 | S. cerevisiae deletion strains, locus YOR069W, strain VPS5, hits give low values 1.01 | S. cerevisiae deletion strains, locus YOR070C, strain gyp1, hits give low values 0.988 | S. cerevisiae deletion strains, locus YOR080W, strain dia2, hits give low values 0.983 | S. cerevisiae deletion strains, locus YOR083W, strain WHI5, hits give low values 0.976 | S. cerevisiae deletion strains, locus YOR106W, strain vam3, hits give low values 0.968 | S. cerevisiae deletion strains, locus YOR136W, strain idh2, hits give low values 1.01 | S. cerevisiae deletion strains, locus YOR144C, strain elg1, hits give low values 1.01 | S. cerevisiae deletion strains, locus YOR231W, strain MKK1, hits give low values 0.928 | S. cerevisiae deletion strains, locus YOR265W, strain rbl2, hits give low values 0.989 | S. cerevisiae deletion strains, locus YOR270C, strain vph1, hits give low values 0.975 | S. cerevisiae deletion strains, locus YOR290C, strain snf2, hits give low values 0.998 | S. cerevisiae deletion strains, locus YOR316C, strain cot1, hits give low values 1.03 | S. cerevisiae deletion strains, locus YPL051W, strain arl3, hits give low values 0.979 | S. cerevisiae deletion strains, locus YPL078C, strain atp4, hits give low values 0.959 | S. cerevisiae deletion strains, locus YPL106C, strain sse1, hits give low values 1.02 | S. cerevisiae deletion strains, locus YPL240C, strain hsp82, hits give low values 0.969 | S. cerevisiae deletion strains, locus YPL241C, strain CIN2, hits give low values 1.01 | S. cerevisiae deletion strains, locus YPL256C, strain CLN2, hits give low values 0.945 | S. cerevisiae deletion strains, locus YPR119W, strain clb2, hits give low values 1.01 | S. cerevisiae deletion strains, locus YPR141C, strain kar3, hits give low values 1.02 | S. cerevisiae deletion strains, locus YPR163C, strain tif3, hits give low values 1.03 | S. cerevisiae deletion strains, locus YPR167C, strain met16, hits give low values 1.02 | S. cerevisiae deletion strains, strain wtn01, hits give low values 0.997 | S. cerevisiae strains, strain wild type, hits give low values 0.993
